Inconclusive results are not listed. Entries that show only a call come without a potency. Activity calls are given as the source filed them. Calls come from the whole dose curve; as a rule, active = well fitted activation curve with a large enough effect; inconclusive = small, poorly fitted or top-dose-only effect; inactive = flat fitted curve, though single readings scatter. Residues, ends and D or L forms follow the SMILES beside them. *: point of attachment. Cbz = O=C(OCc1ccccc1)*
Target: D(1A) dopamine receptor (Homo sapiens) (UniProt P21728)
Sequence (P21728 whole entry, looked up): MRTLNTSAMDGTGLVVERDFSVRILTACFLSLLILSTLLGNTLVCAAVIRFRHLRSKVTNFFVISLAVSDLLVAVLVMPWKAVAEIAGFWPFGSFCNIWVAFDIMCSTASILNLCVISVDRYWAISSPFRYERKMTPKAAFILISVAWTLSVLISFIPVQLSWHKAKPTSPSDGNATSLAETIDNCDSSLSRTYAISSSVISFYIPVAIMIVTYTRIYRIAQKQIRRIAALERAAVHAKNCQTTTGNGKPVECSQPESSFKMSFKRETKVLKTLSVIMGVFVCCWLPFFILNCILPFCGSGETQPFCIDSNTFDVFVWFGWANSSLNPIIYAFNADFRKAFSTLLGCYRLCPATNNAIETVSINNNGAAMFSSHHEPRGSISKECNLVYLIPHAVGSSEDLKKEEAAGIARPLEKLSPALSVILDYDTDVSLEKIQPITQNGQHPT
Assay: HTS Assay for Allosteric Agonists of the Human D1 Dopamine Receptor: Primary Screen for Agonists (AID 488981)
Details: Inducible HEK293 T-REx D1 cells, calcium-flux fluorescence, 180 s kinetic; series mostly up to 41.8 µM
Description: Dopamine receptors (DARs) are involved in the etiology and/or therapy of a number of neuropsychiatric and endocrine disorders. For instance, all receptor-based antiparkinsonian drugs work via stimulating the […] DAR subtype whereas all FDA-approved antipsychotic agents are antagonists of this receptor. […] There are three different types of allosteric modulators that we are seeking, two of which will stimulate or augment receptor signaling, allosteric agonists and potentiators, while the third, allosteric antagonists, will attenuate receptor signaling. The present primary screening assay measures compound agonism by tracking calcium flux in a […], inducible Hek293 Trex D1 cell line.
Freshly passaged cells are plated in 1536 well black, clear bottom plates at a density of 4000 cells/well in 3 ul of complete media containing 1x tetracycline inducer. After an overnight incubation at 30 C in 5% CO2, cells are loaded with 2 ul of the no wash Calcium Assay Kit (ABD Bioquest) and incubated at room temperature for 30 to 90 minutes. A 10 cycle (1 second/cycle) baseline measurement is taken and then the FDSS online 1536 pintool delivers 23 nl of compound library (as well as dopamine controls) to the plate. The plate is measured for kinetically at 1 cycle/sec for 180 seconds and is considered to be the agonist portion of the assay (eg, compounds which activate a positive calcium response during this portion are flagged as potential agonists). Following the 180 second read, 1 ul of an EC20 of dopamine is delivered by an onboard pipette head. Measurements are taken kinetically for an additional 180 seconds.
Potency is the fitted concentration of half-maximal effect.

| SMILES | Potency |
| --- | --- |
| CN(C)CCCc1cc(C(=O)Nc2ccc(-c3ccncc3)cc2)ccc1O | inactive |
| O=c1ccc2c(OCCCCc3ccccc3)c3ccoc3cc2o1 | inactive |
| Cn1cc(C(F)(F)F)nc1-c1ccc(OCC(O)CNCCOc2ccc(O)c(C(N)=O)c2)cc1 (stereo not given) | inactive |
| CSC(N)=NCCC[C@H](N)C(=O)O | inactive |
| NC(=O)CC[C@H](N)C(=O)O | inactive |
| O=C(O)/C=C/c1cnc[nH]1 | inactive |
| COc1cccc(OC)c1OCCNCC1CSc2ccccc2O1 (stereo not given) | inactive |
| CN(CC[C@@H](Oc1ccc(C(F)(F)F)cc1)c1ccccc1)CC(=O)O | inactive |
| CCCc1c(OCCCOc2ccc(OCC(=O)O)cc2)ccc(C(C)=O)c1O | inactive |
| CCCCCC[C@@H]([C@@H](C)O)n1cnc2c(N)ncnc21 | inactive |
| Cc1nc2n(c(=O)c1CCN1CCC(c3noc4cc(F)ccc34)CC1)CCCC2O (stereo not given) | inactive |
| CCOC(=O)C12CC1/C(=N/O)c1ccccc1O2 (stereo not given) | inactive |
| CCCCCCCCCC[Si](C)(C)CCC(=O)NC(Cc1ccc(C)cc1)c1ccccc1 (stereo not given) | inactive |
| CCC1(O)CC2CN(CCc3c([nH]c4ccccc34)[C@@](C(=O)OC)(c3cc4c(cc3OC)N(C=O)C3[C@]45CCN4CC=C[C@@](CC)([C@@H](OC(C)=O)[C@]3(O)C(=O)OC)[C@H]45)C2)C1 (stereo not given in full) | inactive |
| COCc1nc2c([nH]1)c(=O)n(C)c(=O)n2CC(C)C | inactive |
| CC(C)[C@H](NC(=O)OCc1ccccc1)C(=O)N[C@H](C=O)Cc1ccccc1 (Cbz-Val-Phe-aldehyde) | inactive |
| COc1cc(/C=C(\C#N)C(=O)c2ccc(O)c(O)c2)cc(I)c1O | 14.1 µM (active) |
| NCCCCN=C(N)N | inactive |
| COc1ccc(-c2cc3ncc(C)n3c(Nc3ncccc3C(N)=O)n2)cc1OC | inactive |
| COc1ccc2c(c1)c(CC(=O)O)c(C)n2C(=O)c1ccccc1 | inactive |

| SMILES | Potency |
| --- | --- |
| CC(N)=O | inactive |
| Cn1c(=O)[nH]c2ncn(C)c2c1=O | inactive |
| [N-]=[N+]=Nc1ccc(C(=O)CSC[C@H](NC(=O)CC[C@H](N)C(=O)O)C(=O)NCC(=O)O)cc1 | inactive |
| OC[C@H]1O[C@H](n2cnc3c(N[C@H]4CCC[C@@H]4O)ncnc32)[C@H](O)[C@@H]1O | inactive |
| CCCc1c(-c2ccc(O)cc2)nn(-c2ccc(O)cc2)c1-c1ccc(O)cc1 | inactive |
| CC(=O)C(C)=O | inactive |
| CCN(CC)CCOC(=O)c1cc(Cl)c(N)cc1OC | inactive |
| N=C(N)c1ccc(N)cc1 | inactive |
| COc1ccc(CCN(C)CCc2ccc(OC)c(OC)c2)cc1OC | inactive |
| Nc1nc2c(cnn2CCc2ccccc2)c2nc(-c3ccco3)nn12 | inactive |
| CCN1C(=O)C=CC1=O | inactive |
| O=c1[nH]c(=O)c2nc3ccccc3nc2[nH]1 | inactive |
| CN1CCC2(CCN3CCc4c(oc5ccccc45)C3C2)N(C)C1=O (stereo not given) | inactive |
| Cn1c(=O)c2[nH]c(-c3ccc(S(=O)(=O)O)cc3)nc2n(C)c1=O | inactive |
| C[C@]12C=CC(=O)C=C1CC[C@@H]1C2=CC[C@]2(C)[C@@H](C(=O)CN3CCN(c4cc(N5CCCC5)nc(N5CCCC5)n4)CC3)CC[C@@H]12 | inactive |
| NC1CONC1=O (stereo not given) | inactive |
| C[C@@H](NCCc1ccc(O)cc1)[C@@H](O)c1ccc(O)cc1 | inactive |
| Cc1cccc(C)c1OCC(N)C(C)C (stereo not given) | inactive |
| CC(N)(Cc1ccc(O)cc1)C(=O)O (stereo not given) | inactive |
| CCCn1c(=O)c2[nH]c(-c3ccc(S(=O)(=O)O)cc3)nc2n(CCC)c1=O | inactive |

Reference: PubChem BioAssay (NCATS)
